Values joined by “and” are separate entries in the source; they are usually repeats but may differ in a detail not shown here. Identical values can stand only once. In all, about 5,500 compounds went through this assay and about 2,000 (36%) were called active. About 18% were inconclusive and are not listed. Rule as the data show it: active = normalized growth mostly below about 0.91 (no sharp cut-off); inconclusive = no clear call, values can overlap the other calls; inactive = mostly above about 0.92. The list shows a part of the results.
Experiment: chemical genetic growth profiling, strain panel (AID 1159580);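 also: tested at 20 µM; growth read once vehicle control cultures reached saturation at 30 °C; 1 = growth at the plate median or of vehicle wells; lower values mean less growth of the strain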
Conditions: S. cerevisiae deletion strains, growth OD

Measured: normalized growth

C=C(C)[C@H]1CC=C(C(=O)O)CC1
inactive: locus YAL013W, strain DEP1, stronger effect = lower value 1.01 | locus YAL021C, strain ccr4, stronger effect = lower value 0.968 | locus YAL026C, strain drs2, stronger effect = lower value 0.958 | locus YAL030W, strain snc1, stronger effect = lower value 0.985 | locus YBL061C, strain skt5, stronger effect = lower value 0.986 | locus YBR009C, strain hhf1, stronger effect = lower value 0.939 | locus YBR023C, strain chs3, stronger effect = lower value 0.985 | locus YBR171W, strain sec66, stronger effect = lower value 0.961 | locus YBR229C, strain ROT2, stronger effect = lower value 1.01 | locus YBR231C, strain swc5, stronger effect = lower value 0.939 | locus YBR279W, strain paf1, stronger effect = lower value 0.972 | locus YCL011C, strain gbp2, stronger effect = lower value 0.973 | locus YCL016C, strain dcc1, stronger effect = lower value 0.979 | locus YCL029C, strain bik1, stronger effect = lower value 0.938 | locus YCL061C, strain MRC1, stronger effect = lower value 0.944 | locus YCL069W, strain vba3, stronger effect = lower value 0.984 | locus YCR088W, strain abp1, stronger effect = lower value 0.994 | locus YDL005C, strain med2, stronger effect = lower value 0.97 | locus YDL035C, strain GPR1, stronger effect = lower value 0.926 | locus YDL040C, strain nat1, stronger effect = lower value 0.995 | locus YDL074C, strain BRE1, stronger effect = lower value 0.945 | locus YDL101C, strain DUN1, stronger effect = lower value 0.976 | locus YDL134C, strain PPH21, stronger effect = lower value 0.944 | locus YDL192W, strain arf1, stronger effect = lower value 0.957 | locus YDR001C, strain nth1, stronger effect = lower value 0.986 | locus YDR069C, strain doa4, stronger effect = lower value 0.999 | locus YDR101C, strain arx1, stronger effect = lower value 0.926 | locus YDR137W, strain rgp1, stronger effect = lower value 1.04 | locus YDR159W, strain sac3, stronger effect = lower value 0.94 | locus YDR162C, strain NBP2, stronger effect = lower value 0.989 | locus YDR297W, strain sur2, stronger effect = lower value 0.971 | locus YDR318W, strain mcm21, stronger effect = lower value 0.938 | locus YDR334W, strain swr1, stronger effect = lower value 0.971 | locus YDR335W, strain msn5, stronger effect = lower value 0.975 | locus YDR388W, stronger effect = lower value 0.952 | locus YDR392W, strain spt3, stronger effect = lower value 0.934 | locus YDR502C, strain sam2, stronger effect = lower value 0.926 | locus YEL003W, strain gim4, stronger effect = lower value 0.943 | locus YEL037C, strain rad23, stronger effect = lower value 0.988 | locus YEL061C, strain CIN8 (second series), stronger effect = lower value 0.991 | locus YEL061C, strain CIN8, stronger effect = lower value 1 | locus YER015W, strain faa2, stronger effect = lower value 0.98 | locus YER016W, strain bim1, stronger effect = lower value 0.992 | locus YER110C, stronger effect = lower value 0.925 | locus YER111C, strain swi4, stronger effect = lower value 0.98 | locus YER155C, strain BEM2 (second series), stronger effect = lower value 1 | locus YER155C, strain BEM2, stronger effect = lower value 0.947 | locus YER167W, strain BCK2, stronger effect = lower value 0.978 | locus YFR010W, strain ubp6, stronger effect = lower value 0.978 | locus YGL086W, strain mad1, stronger effect = lower value 0.965 | locus YGL167C, strain pmr1, stronger effect = lower value 0.978 | locus YGL173C, strain kem1, stronger effect = lower value 0.949 | locus YGL227W, strain vid30, stronger effect = lower value 0.975 | locus YGL240W, strain doc1, stronger effect = lower value 0.956 | locus YGL248W, strain PDE1, stronger effect = lower value 0.97 | locus YGL253W, strain hxk2, stronger effect = lower value 0.944 | locus YGR135W, strain pre9, stronger effect = lower value 0.903 | locus YHR013C, strain ard1, stronger effect = lower value 0.993 | locus YHR027C, strain rpn1, stronger effect = lower value 0.96 | locus YHR079C, strain IRE1 (second series), stronger effect = lower value 0.941 | locus YHR094C, strain hxt1, stronger effect = lower value 0.955 | locus YHR129C, strain ARP1, stronger effect = lower value 0.984 | locus YHR142W, strain chs7, stronger effect = lower value 0.96 | locus YHR200W, strain rpn10, stronger effect = lower value 0.961 | locus YIL066C, strain RNR3, stronger effect = lower value 0.963 | locus YIL073C, strain SPO22, stronger effect = lower value 0.978 | locus YIR030C, strain dcg1, stronger effect = lower value 0.961 | locus YJL092W, strain hpr5, stronger effect = lower value 0.983 | locus YJL095W, strain BCK1 (second series), stronger effect = lower value 0.985 | locus YJL115W, strain asf1, stronger effect = lower value 0.983 | locus YJL129C, strain trk1, stronger effect = lower value 0.911 | locus YJL134W, strain LCB3, stronger effect = lower value 0.996 | locus YJL154C, strain vps35, stronger effect = lower value 0.99 | locus YJL164C, strain tpk1, stronger effect = lower value 0.97 | locus YJL166W, strain qcr8, stronger effect = lower value 0.981 | locus YJL168C, strain set2, stronger effect = lower value 0.968 | locus YJL187C, strain SWE1 (second series), stronger effect = lower value 0.955 | locus YJR043C, strain POL32, stronger effect = lower value 0.916 | locus YKL009W, strain mrt4, stronger effect = lower value 0.954
active: locus YBR021W, strain FUR4, stronger effect = lower value 0.82 | locus YDL185W, strain tfp1, stronger effect = lower value 0.871 | locus YDR195W, strain ref2 0.844 | locus YGL078C, strain dbp3, stronger effect = lower value 0.804 | locus YGR252W, strain gcn5, stronger effect = lower value 0.606 | locus YHR079C, strain IRE1, stronger effect = lower value 0.703 | locus YIL125W, strain kgd1, stronger effect = lower value 0.78 | locus YJR066W, strain TOR1, stronger effect = lower value 0.747
0.98 (inactive) and 0.786 (active): locus YJL095W, strain BCK1, stronger effect = lower value
0.997 (inactive) and 0.788 (active): locus YHR030C, strain SLT2, stronger effect = lower value

Reference: PubChem BioAssay AID1159580 (chemical genetic matrix, 2015)
